# Measured values published in ChEMBL document CHEMBL3433997, “St. Jude Leishmania screening dataset” (2016).
# Biological target: Solute carrier family 2, facilitated glucose transporter member 1 (Homo sapiens) (UniProt P11166)
# Assay: ST_JUDE_LEISH: Cytotoxicity at 2uM final concentration against transgenic Leishmania Mexicana promastigotes LmGLUT1 that are glucose transport deficient and complemented with the human glucose transporter GLUT1. Activity is measured by DNA content using SYBR green in vitro
# Assay type: functional
# Solute carrier family 2, facilitated glucose transporter member 1 (Homo sapiens), sequence (P11166 whole entry): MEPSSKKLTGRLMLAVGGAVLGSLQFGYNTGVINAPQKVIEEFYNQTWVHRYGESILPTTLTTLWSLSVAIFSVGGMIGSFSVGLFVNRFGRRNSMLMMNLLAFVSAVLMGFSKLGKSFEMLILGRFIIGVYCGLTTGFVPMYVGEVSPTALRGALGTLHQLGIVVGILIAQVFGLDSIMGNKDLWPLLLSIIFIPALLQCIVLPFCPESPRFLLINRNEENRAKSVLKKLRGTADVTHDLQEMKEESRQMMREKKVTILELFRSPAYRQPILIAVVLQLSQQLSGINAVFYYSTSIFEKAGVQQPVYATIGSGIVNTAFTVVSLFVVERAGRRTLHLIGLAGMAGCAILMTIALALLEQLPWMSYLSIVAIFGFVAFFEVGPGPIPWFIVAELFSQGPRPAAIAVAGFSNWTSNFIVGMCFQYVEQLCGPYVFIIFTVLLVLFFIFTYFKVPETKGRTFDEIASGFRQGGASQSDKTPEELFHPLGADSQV
row,SMILES,inhibition [%]
1,COc1ccc2nccc([C@@H](O)CN3CCC(NC(=O)/C=C/c4cc(F)cc(Br)c4)CC3)c2c1,6.91
2,Cc1ccc(NC(C)C(=O)Nc2ccccc2)cc1S(=O)(=O)N1CCCCCC1 (stereo not given),10.6
3,N#Cc1cccc(CN2CCCN(Cc3cccc(C(=O)Nc4ccc(Cl)cc4)c3)CC2)c1,0.81
4,CC(Cc1ccc(NC(=O)c2ccc(CC(C)NCc3ccc(Cl)cc3)cc2)cc1)NCCc1cccc(Cl)c1 (stereo not given),10.3
5,Cc1cccc(Nc2nc3nonc3nc2Nc2cccc(Cl)c2Cl)c1C,9.75
6,CN(C)Cc1ccc2nc(-c3cccc(Cc4cc(Cl)ccc4OCc4ccc(Cl)cc4F)n3)[nH]c2c1,-0.36
7,N=C1N=C(N)NCN1OCc1ccc(Cl)c(Cl)c1,3.39
8,COc1cccc(C2=CC(C)(C)Oc3cc(OCCN(C)C)ccc32)c1,0.35
9,Nc1nc(NCC2CCC(CNS(=O)(=O)c3cccc4ccccc34)CC2)nc2ccccc12 (stereo not given),7.11
10,CN1CCC(NCc2cccc(-c3cccc(S(=O)(=O)NCc4ccccc4)c3)c2)CC1,4.86
11,O=C(NC(=S)NCc1ccncc1)c1ccccc1,2.06
12,NC1=NC(c2ccccc2)(c2ccccc2)C(=O)N1CCCCc1ccccn1,-0.54
13,CC(=O)N(Cc1nc(-c2cc(C(F)(F)F)cc(C(F)(F)F)c2)cs1)c1c(C)cccc1C,4.36
14,C=CCC(C(=O)Nc1ccnc2ccc(OC)cc12)C1CCN(CCCCCCC)CC1 (stereo not given),1.74
15,COCCNCC(O)Cn1c2ccc(Cl)cc2c2cc(Cl)ccc21 (stereo not given),-1.12
16,Cc1cc(-c2nc3ccc(N4CCN(C)CC4)cc3[nH]2)nn1Cc1cc(Cl)ccc1OCC(C)C,1
17,CC1CC(C)CN(S(=O)(=O)c2cc(C(=O)Nc3cccc([N+](=O)[O-])c3)ccc2Br)C1 (stereo not given),7.03
18,Nc1nccc2ccc(Oc3ccncc3)cc12,2.47
19,Cc1cc(N[C@@H](Cc2ccccc2)C(=O)Nc2ccccc2)nc(NCCc2ccc(F)cc2)n1,3.66
20,CCOc1cc2ncnc(Nc3ccc(OCc4c(F)cccc4F)c(OC)c3)c2cc1OCC,4.53

row,SMILES,inhibition [%]
1,Fc1cccc(COc2ccc(Nc3ncnc4sc(C#CCNC5CCCC5)cc34)cc2Cl)c1,2.71
2,O=C(Nc1cccc(CN2CCCN(Cc3ccccc3)CC2)c1)c1cc2ccccc2s1,1.27
3,CCc1c(CCNC/C=C/C=C/CNCCc2ccc(OC)c(OC)c2CC)ccc(OC)c1OC,3.5
4,Oc1cccc(-c2nc(-c3ccccc3)c(-c3ccc4oc5ccc(-c6[nH]c(-c7cccc(O)c7)nc6-c6ccccc6)cc5c4c3)[nH]2)c1,3.36
5,CCOc1ccc(C(C)NC(=O)Cc2ccccc2F)cc1OCC (stereo not given),3.49
6,O=C(Nc1ccc([N+](=O)[O-])cc1)Nc1cc(OCC(F)(F)F)cc(OCC(F)(F)F)c1,4.64
7,COc1cc2nc(N3CCC(CNC(=O)c4ccc(-c5ccc(C(=O)N(C)C)cc5OCCN(C)C)cc4)CC3)nc(N)c2cc1OC,0.34
8,CCCc1ccc(NC(=O)c2ccc(CN3CCCN(Cc4cccc(O)c4)CC3)cc2)cc1,3.2
9,COc1cc2nc(N3CCC(CCCC4CCNCC4)CC3)nc(NCc3ccccn3)c2cc1OC,73.5
10,CC(C)c1ccc(NC(=O)c2cccc(CN3CCCN(Cc4cccc(O)c4)CC3)c2)cc1,15.4
11,Cc1c(C(=O)C2CC2CN2CCC(N3CCCCC3)CC2)sc2ccccc12 (stereo not given),2.43
12,COc1ccc(CC2(c3ccc(F)cc3)N=C(N)N(CCCc3ccc4c(c3)OCO4)C2=O)cc1 (stereo not given),4
13,O=C(c1ccco1)N1CCN(c2nc(-c3ccc(Cl)cc3)nc3ccccc23)CC1,6.35
14,CN(C(=O)/C=C/c1c(Cl)cccc1Cl)C1CCN(CCCCCNC(=O)/C=C/c2ccc(Cl)c(Cl)c2)CC1,2.14
15,O=C(Nc1cc(C(F)(F)F)ccc1N1CCOCC1)C(Cl)(Cl)Cl,10.4
16,Cc1cccc2nc(-c3cccc(-c4ccc(NC(=O)c5ccoc5)cc4)c3)[nH]c12,-0.27
17,CCOc1cc(C)ccc1C1CCN(CCCCNC(=O)c2nc(-c3ccc(C(F)(F)F)cc3)[nH]c2C)CC1,1.65
18,CC(C)CC(=O)N1CCNC[C@@H]1C(=O)NCc1ccc(Cl)c(Cl)c1,2.93
19,O=C(Nc1ccc(OC2CCN(Cc3ccc(F)cc3)C2)c(Cl)c1)c1cccs1 (stereo not given),2.66
20,COc1cccc(C=CC(=O)N(CCN)Cc2ccccc2)c1,6.9

# Biological target: Hexose transporter 1 (Plasmodium falciparum) (UniProt O97467)
# Assay: ST_JUDE_LEISH: Cytotoxicity at 2uM final concentration against transgenic Leishmania Mexicana promastigotes LmPfHT that are glucose transport deficient and complemented with the Plasmodium falciparum hexose transporter. Activity is measured by DNA content using SYBR green in vitro
# Assay type: functional
row,SMILES,inhibition [%]
1,COc1ccc2nccc([C@@H](O)CN3CCC(NC(=O)/C=C/c4cc(F)cc(Br)c4)CC3)c2c1,4.62
2,Cc1ccc(NC(C)C(=O)Nc2ccccc2)cc1S(=O)(=O)N1CCCCCC1 (stereo not given),9.81
3,N#Cc1cccc(CN2CCCN(Cc3cccc(C(=O)Nc4ccc(Cl)cc4)c3)CC2)c1,0.19
4,CC(Cc1ccc(NC(=O)c2ccc(CC(C)NCc3ccc(Cl)cc3)cc2)cc1)NCCc1cccc(Cl)c1 (stereo not given),6.78
5,Cc1cccc(Nc2nc3nonc3nc2Nc2cccc(Cl)c2Cl)c1C,7.64
6,CN(C)Cc1ccc2nc(-c3cccc(Cc4cc(Cl)ccc4OCc4ccc(Cl)cc4F)n3)[nH]c2c1,-0.21
7,N=C1N=C(N)NCN1OCc1ccc(Cl)c(Cl)c1,1.71
8,COc1cccc(C2=CC(C)(C)Oc3cc(OCCN(C)C)ccc32)c1,-3.47
9,Nc1nc(NCC2CCC(CNS(=O)(=O)c3cccc4ccccc34)CC2)nc2ccccc12 (stereo not given),3.12
10,CN1CCC(NCc2cccc(-c3cccc(S(=O)(=O)NCc4ccccc4)c3)c2)CC1,-2.65
11,O=C(NC(=S)NCc1ccncc1)c1ccccc1,-1.93
12,NC1=NC(c2ccccc2)(c2ccccc2)C(=O)N1CCCCc1ccccn1,-0.95
13,CC(=O)N(Cc1nc(-c2cc(C(F)(F)F)cc(C(F)(F)F)c2)cs1)c1c(C)cccc1C,4.86
14,C=CCC(C(=O)Nc1ccnc2ccc(OC)cc12)C1CCN(CCCCCCC)CC1 (stereo not given),1.29
15,COCCNCC(O)Cn1c2ccc(Cl)cc2c2cc(Cl)ccc21 (stereo not given),-1.7
16,Cc1cc(-c2nc3ccc(N4CCN(C)CC4)cc3[nH]2)nn1Cc1cc(Cl)ccc1OCC(C)C,1.76
17,CC1CC(C)CN(S(=O)(=O)c2cc(C(=O)Nc3cccc([N+](=O)[O-])c3)ccc2Br)C1 (stereo not given),7.57
18,Nc1nccc2ccc(Oc3ccncc3)cc12,3.29
19,Cc1cc(N[C@@H](Cc2ccccc2)C(=O)Nc2ccccc2)nc(NCCc2ccc(F)cc2)n1,3.68
20,CCOc1cc2ncnc(Nc3ccc(OCc4c(F)cccc4F)c(OC)c3)c2cc1OCC,2.29

row,SMILES,inhibition [%]
1,Fc1cccc(COc2ccc(Nc3ncnc4sc(C#CCNC5CCCC5)cc34)cc2Cl)c1,2.09
2,O=C(Nc1cccc(CN2CCCN(Cc3ccccc3)CC2)c1)c1cc2ccccc2s1,1.24
3,CCc1c(CCNC/C=C/C=C/CNCCc2ccc(OC)c(OC)c2CC)ccc(OC)c1OC,0.39
4,Oc1cccc(-c2nc(-c3ccccc3)c(-c3ccc4oc5ccc(-c6[nH]c(-c7cccc(O)c7)nc6-c6ccccc6)cc5c4c3)[nH]2)c1,2.88
5,CCOc1ccc(C(C)NC(=O)Cc2ccccc2F)cc1OCC (stereo not given),2.75
6,O=C(Nc1ccc([N+](=O)[O-])cc1)Nc1cc(OCC(F)(F)F)cc(OCC(F)(F)F)c1,5.79
7,COc1cc2nc(N3CCC(CNC(=O)c4ccc(-c5ccc(C(=O)N(C)C)cc5OCCN(C)C)cc4)CC3)nc(N)c2cc1OC,0.98
8,CCCc1ccc(NC(=O)c2ccc(CN3CCCN(Cc4cccc(O)c4)CC3)cc2)cc1,2.61
9,COc1cc2nc(N3CCC(CCCC4CCNCC4)CC3)nc(NCc3ccccn3)c2cc1OC,68.6
10,CC(C)c1ccc(NC(=O)c2cccc(CN3CCCN(Cc4cccc(O)c4)CC3)c2)cc1,12
11,Cc1c(C(=O)C2CC2CN2CCC(N3CCCCC3)CC2)sc2ccccc12 (stereo not given),-0.31
12,COc1ccc(CC2(c3ccc(F)cc3)N=C(N)N(CCCc3ccc4c(c3)OCO4)C2=O)cc1 (stereo not given),5.58
13,O=C(c1ccco1)N1CCN(c2nc(-c3ccc(Cl)cc3)nc3ccccc23)CC1,1.81
14,CN(C(=O)/C=C/c1c(Cl)cccc1Cl)C1CCN(CCCCCNC(=O)/C=C/c2ccc(Cl)c(Cl)c2)CC1,2.38
15,O=C(Nc1cc(C(F)(F)F)ccc1N1CCOCC1)C(Cl)(Cl)Cl,9.77
16,Cc1cccc2nc(-c3cccc(-c4ccc(NC(=O)c5ccoc5)cc4)c3)[nH]c12,2.14
17,CCOc1cc(C)ccc1C1CCN(CCCCNC(=O)c2nc(-c3ccc(C(F)(F)F)cc3)[nH]c2C)CC1,0.72
18,CC(C)CC(=O)N1CCNC[C@@H]1C(=O)NCc1ccc(Cl)c(Cl)c1,1.04
19,O=C(Nc1ccc(OC2CCN(Cc3ccc(F)cc3)C2)c(Cl)c1)c1cccs1 (stereo not given),2.25
20,COc1cccc(C=CC(=O)N(CCN)Cc2ccccc2)c1,8.75
